Results as given in article PMC7862700, “An all-to-all approach to the identification of sequence-specific readers for epigenetic DNA modifications on cytosine”.

How the values were obtained:
Experiment in all cases: DAPPL (digital affinity profiling via proximity ligation, sequencing); 10 mM Tris-HCl pH 7.5, 50 mM NaCl, 1 mM DTT, 4% glycerol, room temperature, 30 min; GST-TFs on glutathione beads, 16-mer random dsDNA library, 0.1% formaldehyde crosslink after washing; high values mean tight binding
FEV = molecular target: T1, FEV (Homo sapiens, UniProt Q99581 1-238); conditions: protein: recombinant; tags: N-terminal GST; dsDNA, one strand shown
T1 sequence: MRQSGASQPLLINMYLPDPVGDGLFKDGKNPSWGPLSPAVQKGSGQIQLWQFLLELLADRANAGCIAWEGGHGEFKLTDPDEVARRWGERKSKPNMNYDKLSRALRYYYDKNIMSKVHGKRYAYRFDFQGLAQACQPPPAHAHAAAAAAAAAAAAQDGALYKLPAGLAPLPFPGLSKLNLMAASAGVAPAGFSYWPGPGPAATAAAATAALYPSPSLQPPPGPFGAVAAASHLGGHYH
Summary of the method: (§1)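 Yeast served to express human transcription factors as GST fusions, which were then captured on glutathione beads and labelled with DNA barcodes. Pooled with a tag-only sample, they were incubated with 200 nmole of a 16-mer random double-stranded DNA library for 30 min at room temperature in Tris/NaCl/DTT/glycerol buffer, washed, crosslinked with 0.1% formaldehyde, ligated by proximity, amplified by PCR and sequenced. Dividing each hexamer's read frequency for a factor by its frequency for the tag-only sample gives the binding signal.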

ETV5 = ETV5 (Homo sapiens, UniProt P41161 1-510); conditions: protein: recombinant; tags: N-terminal GST; dsDNA, one strand shown
Chain of ETV5 (P41161 whole entry): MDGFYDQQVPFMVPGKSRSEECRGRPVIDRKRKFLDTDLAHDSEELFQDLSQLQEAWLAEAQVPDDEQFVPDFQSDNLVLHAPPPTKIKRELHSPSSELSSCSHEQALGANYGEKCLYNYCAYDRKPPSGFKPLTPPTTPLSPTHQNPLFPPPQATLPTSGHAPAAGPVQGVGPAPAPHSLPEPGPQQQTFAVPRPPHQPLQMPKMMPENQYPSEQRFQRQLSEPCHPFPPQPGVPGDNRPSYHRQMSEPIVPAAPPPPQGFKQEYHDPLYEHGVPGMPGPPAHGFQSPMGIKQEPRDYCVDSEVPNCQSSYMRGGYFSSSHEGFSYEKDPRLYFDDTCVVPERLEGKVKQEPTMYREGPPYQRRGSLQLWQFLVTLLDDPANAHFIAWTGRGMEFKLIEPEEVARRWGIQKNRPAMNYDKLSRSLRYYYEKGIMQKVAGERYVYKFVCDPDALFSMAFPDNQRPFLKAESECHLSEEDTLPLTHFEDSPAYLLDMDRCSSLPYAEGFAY
Summary of the method: as §1

HSF1 = HSF1 (Homo sapiens, UniProt Q00613 1-529); conditions: protein: recombinant; tags: N-terminal GST; chain copies: 3; dsDNA, one strand shown
Chain of HSF1 (Q00613 whole entry): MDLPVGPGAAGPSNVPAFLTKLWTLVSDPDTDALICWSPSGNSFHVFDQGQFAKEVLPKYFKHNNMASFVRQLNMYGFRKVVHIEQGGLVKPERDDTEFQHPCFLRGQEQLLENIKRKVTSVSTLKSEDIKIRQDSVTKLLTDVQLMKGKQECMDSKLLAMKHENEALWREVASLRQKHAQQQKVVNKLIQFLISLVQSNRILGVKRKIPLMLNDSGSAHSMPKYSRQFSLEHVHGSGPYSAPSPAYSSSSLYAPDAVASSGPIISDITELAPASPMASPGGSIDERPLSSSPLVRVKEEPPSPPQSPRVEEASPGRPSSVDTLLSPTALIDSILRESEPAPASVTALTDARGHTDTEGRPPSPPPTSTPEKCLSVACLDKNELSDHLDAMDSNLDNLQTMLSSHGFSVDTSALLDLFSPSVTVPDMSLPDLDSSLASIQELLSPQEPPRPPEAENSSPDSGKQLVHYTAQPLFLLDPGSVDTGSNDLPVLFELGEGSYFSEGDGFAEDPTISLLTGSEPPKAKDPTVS
Summary of the method: as §1

SPIC = molecular target: T2, SPIC (Homo sapiens, UniProt Q8N5J4 1-248); conditions: protein: recombinant; tags: N-terminal GST; dsDNA, one strand shown
T2 sequence: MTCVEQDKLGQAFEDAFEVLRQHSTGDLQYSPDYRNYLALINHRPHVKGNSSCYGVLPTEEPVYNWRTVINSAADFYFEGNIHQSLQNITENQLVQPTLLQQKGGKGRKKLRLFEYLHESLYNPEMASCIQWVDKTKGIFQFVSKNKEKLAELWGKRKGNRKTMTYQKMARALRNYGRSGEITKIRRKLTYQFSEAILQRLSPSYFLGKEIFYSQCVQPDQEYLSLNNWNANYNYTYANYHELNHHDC
Summary of the method: as §1

ELF4 = ELF4 (Homo sapiens, UniProt Q99607 1-663); conditions: protein: recombinant; tags: N-terminal GST; dsDNA, one strand shown
Chain of ELF4 (Q99607 whole entry): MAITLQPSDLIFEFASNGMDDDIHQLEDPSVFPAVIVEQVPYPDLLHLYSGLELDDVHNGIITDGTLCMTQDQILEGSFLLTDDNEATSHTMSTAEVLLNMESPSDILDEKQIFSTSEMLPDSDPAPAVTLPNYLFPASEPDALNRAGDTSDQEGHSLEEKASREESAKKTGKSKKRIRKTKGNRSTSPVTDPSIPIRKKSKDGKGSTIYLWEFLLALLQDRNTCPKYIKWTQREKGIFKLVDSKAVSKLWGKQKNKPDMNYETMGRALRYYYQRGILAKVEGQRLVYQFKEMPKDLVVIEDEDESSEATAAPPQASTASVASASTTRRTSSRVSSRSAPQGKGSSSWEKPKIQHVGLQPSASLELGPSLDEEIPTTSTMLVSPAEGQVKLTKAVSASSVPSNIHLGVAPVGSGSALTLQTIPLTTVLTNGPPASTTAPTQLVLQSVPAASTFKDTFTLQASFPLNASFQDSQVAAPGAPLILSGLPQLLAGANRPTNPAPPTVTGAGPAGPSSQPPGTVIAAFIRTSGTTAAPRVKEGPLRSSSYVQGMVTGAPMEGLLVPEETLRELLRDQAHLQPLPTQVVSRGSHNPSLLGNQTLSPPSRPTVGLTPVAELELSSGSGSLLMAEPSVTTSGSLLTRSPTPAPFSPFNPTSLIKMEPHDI
Summary of the method: as §1

ELK4 = molecular target: T3, ELK4 (Homo sapiens, UniProt P28324-2 1-405); conditions: protein: recombinant; tags: N-terminal GST; dsDNA, one strand shown
T3 sequence: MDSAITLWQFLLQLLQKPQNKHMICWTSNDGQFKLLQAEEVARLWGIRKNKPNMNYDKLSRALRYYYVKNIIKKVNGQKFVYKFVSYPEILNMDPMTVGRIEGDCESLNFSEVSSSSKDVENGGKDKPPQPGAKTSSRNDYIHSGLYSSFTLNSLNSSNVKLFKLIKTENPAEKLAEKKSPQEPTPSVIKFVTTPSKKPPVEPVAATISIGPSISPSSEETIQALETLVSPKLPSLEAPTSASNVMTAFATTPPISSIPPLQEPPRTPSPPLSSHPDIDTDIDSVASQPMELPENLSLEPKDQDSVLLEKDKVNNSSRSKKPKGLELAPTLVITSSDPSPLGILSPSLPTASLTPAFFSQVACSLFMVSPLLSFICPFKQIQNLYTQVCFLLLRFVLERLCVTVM
Summary of the method: as §1

ETV2 = molecular target: T4, ETV2 (Homo sapiens, UniProt O00321 1-342); conditions: protein: recombinant; tags: N-terminal GST; dsDNA, one strand shown
T4 sequence: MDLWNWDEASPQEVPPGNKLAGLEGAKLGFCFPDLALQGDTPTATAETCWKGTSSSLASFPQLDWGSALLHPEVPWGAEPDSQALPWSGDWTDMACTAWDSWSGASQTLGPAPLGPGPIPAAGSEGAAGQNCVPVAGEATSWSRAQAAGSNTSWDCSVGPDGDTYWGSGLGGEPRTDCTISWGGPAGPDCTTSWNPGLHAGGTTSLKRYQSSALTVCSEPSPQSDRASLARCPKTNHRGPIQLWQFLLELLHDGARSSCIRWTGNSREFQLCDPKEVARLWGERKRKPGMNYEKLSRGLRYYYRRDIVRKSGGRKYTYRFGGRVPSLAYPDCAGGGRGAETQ
Summary of the method: as §1

ELF3 = molecular target: T5, ELF3 (Homo sapiens, UniProt P78545 1-371); conditions: protein: recombinant; tags: N-terminal GST; dsDNA, one strand shown
T5 sequence: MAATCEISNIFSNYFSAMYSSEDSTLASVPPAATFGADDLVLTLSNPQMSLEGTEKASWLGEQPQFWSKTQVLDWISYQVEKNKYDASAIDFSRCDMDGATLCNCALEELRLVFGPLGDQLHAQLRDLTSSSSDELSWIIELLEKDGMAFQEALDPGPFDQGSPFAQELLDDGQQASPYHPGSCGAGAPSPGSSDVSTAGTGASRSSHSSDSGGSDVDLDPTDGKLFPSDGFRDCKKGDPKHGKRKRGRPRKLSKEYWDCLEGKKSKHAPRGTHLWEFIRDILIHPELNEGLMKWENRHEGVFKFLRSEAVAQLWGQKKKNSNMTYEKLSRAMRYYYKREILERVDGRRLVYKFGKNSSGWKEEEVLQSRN
Summary of the method: as §1

CRX = CRX (Homo sapiens, UniProt O43186 1-299); conditions: protein: recombinant; tags: N-terminal GST; dsDNA, one strand shown
Chain of CRX (O43186 whole entry): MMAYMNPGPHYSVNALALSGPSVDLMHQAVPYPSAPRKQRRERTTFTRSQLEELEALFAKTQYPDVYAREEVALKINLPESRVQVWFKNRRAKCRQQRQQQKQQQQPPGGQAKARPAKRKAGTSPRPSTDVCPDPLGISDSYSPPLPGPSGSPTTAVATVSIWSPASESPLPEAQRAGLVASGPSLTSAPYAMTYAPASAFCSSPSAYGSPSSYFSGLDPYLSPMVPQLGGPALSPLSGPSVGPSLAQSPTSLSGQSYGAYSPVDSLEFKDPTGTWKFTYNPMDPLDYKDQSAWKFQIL
Summary of the method: as §1

ETV1 = ETV1 (Homo sapiens, UniProt P50549 1-477); conditions: protein: recombinant; tags: N-terminal GST; dsDNA, one strand shown
Chain of ETV1 (P50549 whole entry): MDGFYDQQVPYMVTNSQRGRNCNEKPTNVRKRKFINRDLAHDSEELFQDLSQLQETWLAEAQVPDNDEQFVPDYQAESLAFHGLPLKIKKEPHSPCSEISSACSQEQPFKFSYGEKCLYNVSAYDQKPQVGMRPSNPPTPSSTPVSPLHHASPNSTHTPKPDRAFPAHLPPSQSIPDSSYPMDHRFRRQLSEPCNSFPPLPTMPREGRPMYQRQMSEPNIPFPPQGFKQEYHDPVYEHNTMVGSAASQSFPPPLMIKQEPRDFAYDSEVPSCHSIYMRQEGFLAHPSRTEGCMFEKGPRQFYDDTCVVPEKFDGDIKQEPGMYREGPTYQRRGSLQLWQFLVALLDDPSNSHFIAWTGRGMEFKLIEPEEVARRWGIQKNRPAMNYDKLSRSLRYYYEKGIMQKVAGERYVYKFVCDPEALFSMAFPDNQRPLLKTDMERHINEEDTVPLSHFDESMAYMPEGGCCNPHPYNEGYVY
Summary of the method: as §1

Sequence | binding signal (FEV) | binding signal (ETV5) | binding signal (HSF1) | binding signal (SPIC) | binding signal (ELF4) | binding signal (ELK4) | binding signal (ETV2) | binding signal (ELF3) | binding signal (CRX) | binding signal (ETV1)
GTTTCC | 3.32 fold enrichment (6-mer frequency, TF over GST control) | 3.01 fold enrichment (6-mer frequency, TF over GST control) | 1.42 fold enrichment (6-mer frequency, TF over GST control) | 2.6 fold enrichment (6-mer frequency, TF over GST control) | 2.56 fold enrichment (6-mer frequency, TF over GST control) | 2.16 fold enrichment (6-mer frequency, TF over GST control) | 2.42 fold enrichment (6-mer frequency, TF over GST control) | 2.55 fold enrichment (6-mer frequency, TF over GST control) | 1.08 fold enrichment (6-mer frequency, TF over GST control) | 2.65 fold enrichment (6-mer frequency, TF over GST control)
CGTATT | 1.07 fold enrichment (6-mer frequency, TF over GST control) | 1.2 fold enrichment (6-mer frequency, TF over GST control) | 1.21 fold enrichment (6-mer frequency, TF over GST control) | 1.22 fold enrichment (6-mer frequency, TF over GST control) | 1.16 fold enrichment (6-mer frequency, TF over GST control) | 1.18 fold enrichment (6-mer frequency, TF over GST control) | 1.38 fold enrichment (6-mer frequency, TF over GST control) | 1.04 fold enrichment (6-mer frequency, TF over GST control) | 1.46 fold enrichment (6-mer frequency, TF over GST control) | 1.22 fold enrichment (6-mer frequency, TF over GST control)
CTACGC | 1.62 fold enrichment (6-mer frequency, TF over GST control) | 1.6 fold enrichment (6-mer frequency, TF over GST control) | 1.39 fold enrichment (6-mer frequency, TF over GST control) | 1.36 fold enrichment (6-mer frequency, TF over GST control) | 1.51 fold enrichment (6-mer frequency, TF over GST control) | 1.6 fold enrichment (6-mer frequency, TF over GST control) | 1.57 fold enrichment (6-mer frequency, TF over GST control) | 1.57 fold enrichment (6-mer frequency, TF over GST control) | 1.38 fold enrichment (6-mer frequency, TF over GST control) | 1.55 fold enrichment (6-mer frequency, TF over GST control)
TAGTAT | 1.28 fold enrichment (6-mer frequency, TF over GST control) | 1.33 fold enrichment (6-mer frequency, TF over GST control) | 1.55 fold enrichment (6-mer frequency, TF over GST control) | 1.43 fold enrichment (6-mer frequency, TF over GST control) | 1.3 fold enrichment (6-mer frequency, TF over GST control) | 1.31 fold enrichment (6-mer frequency, TF over GST control) | 1.34 fold enrichment (6-mer frequency, TF over GST control) | 1.3 fold enrichment (6-mer frequency, TF over GST control) | 1.68 fold enrichment (6-mer frequency, TF over GST control) | 1.23 fold enrichment (6-mer frequency, TF over GST control)
CCTTCT | 1.59 fold enrichment (6-mer frequency, TF over GST control) | 1.59 fold enrichment (6-mer frequency, TF over GST control) | 2.98 fold enrichment (6-mer frequency, TF over GST control) | 1.63 fold enrichment (6-mer frequency, TF over GST control) | 1.76 fold enrichment (6-mer frequency, TF over GST control) | 1.68 fold enrichment (6-mer frequency, TF over GST control) | 1.65 fold enrichment (6-mer frequency, TF over GST control) | 1.54 fold enrichment (6-mer frequency, TF over GST control) | 1.92 fold enrichment (6-mer frequency, TF over GST control) | 1.63 fold enrichment (6-mer frequency, TF over GST control)
TCGCCC | 1.3 fold enrichment (6-mer frequency, TF over GST control) | 1.24 fold enrichment (6-mer frequency, TF over GST control) | 1.09 fold enrichment (6-mer frequency, TF over GST control) | 1.49 fold enrichment (6-mer frequency, TF over GST control) | 1.23 fold enrichment (6-mer frequency, TF over GST control) | 1.19 fold enrichment (6-mer frequency, TF over GST control) | 1.19 fold enrichment (6-mer frequency, TF over GST control) | 1.22 fold enrichment (6-mer frequency, TF over GST control) | 1.07 fold enrichment (6-mer frequency, TF over GST control) | 1.26 fold enrichment (6-mer frequency, TF over GST control)
AACATA | 1.2 fold enrichment (6-mer frequency, TF over GST control) | 1.31 fold enrichment (6-mer frequency, TF over GST control) | 1.36 fold enrichment (6-mer frequency, TF over GST control) | 1.37 fold enrichment (6-mer frequency, TF over GST control) | 1.3 fold enrichment (6-mer frequency, TF over GST control) | 1.16 fold enrichment (6-mer frequency, TF over GST control) | 1.38 fold enrichment (6-mer frequency, TF over GST control) | 1.36 fold enrichment (6-mer frequency, TF over GST control) | 1.3 fold enrichment (6-mer frequency, TF over GST control) | 1.21 fold enrichment (6-mer frequency, TF over GST control)
ACGCTT | 1.4 fold enrichment (6-mer frequency, TF over GST control) | 1.41 fold enrichment (6-mer frequency, TF over GST control) | 1.22 fold enrichment (6-mer frequency, TF over GST control) | 1.32 fold enrichment (6-mer frequency, TF over GST control) | 1.43 fold enrichment (6-mer frequency, TF over GST control) | 1.23 fold enrichment (6-mer frequency, TF over GST control) | 1.28 fold enrichment (6-mer frequency, TF over GST control) | 1.55 fold enrichment (6-mer frequency, TF over GST control) | 1.36 fold enrichment (6-mer frequency, TF over GST control) | 1.39 fold enrichment (6-mer frequency, TF over GST control)
